Experimental data as given in PubChem BioAssay AID1347416 (National Center for Advancing Translational Sciences (NCATS), 2020).
The campaign covered roughly 4,100 compounds. About 1,600 (39%) were called active. Roughly 25% stayed inconclusive and do not appear here. Calls follow the shape of the dose curve; as a rule, active = well fitted inhibition curve with a large enough effect; inconclusive = small, poorly fitted or top-dose-only effect; inactive = no such curve, though single readings can be large or run the other way. The list shows a part of the results.

Assay: qHTS Validation assay for Inhibitors of Plasmodium falciparum Dd2 growth in vitro; also: nearly all actives have a fitted effect of over 70% in size
Details: P. falciparum Dd2 in RBCs, SYBR Green growth, 72 h; series mostly up to 28.7 µM; activity change, negative = inhibition: at the top concentration
How it was run: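 P. falciparum Dd2-infected red blood cells (2.5% hematocrit, 0.3% parasitemia) grown 72 h at 37 °C under 5% O2 with compounds in a titration, 29 uM to 0.5 nM final. Growth read as SYBR Green-1 fluorescence after ~16 h lysis; artesunate 300 nM as positive control.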
% is scaled to controls: 0 for no effect and ±100 for the full control effect; potency is read from the fitted curve at half-maximal effect.

Compound | Potency | activity change, negative = inhibition
COc1ccc(-c2cnc3[nH]cc(CC(=O)NCc4cccnc4)c3c2)cc1OC | 1.53 µM (active) | 
CCSc1nc(CC(=O)NCc2ccc(S(N)(=O)=O)cc2)cs1 |  | 16.3% (inactive)
COc1ccc(C2=CC(c3ccc(F)cc3)n3ncc(C(=O)Nc4ccc(C)cc4)c3N2)cc1 (stereo not given) | 2.37 µM (active) | 
CCCCCNC(=O)C1CCC(Cn2c(=O)c3sccc3n(CC(=O)N3CCCC3)c2=O)CC1 (stereo not given) |  | 7.01% (inactive)
O=C(c1ccc([N+](=O)[O-])o1)N1CCN(c2nc3c(Cl)cccc3s2)CC1 | 4.22 µM (active) | 
COc1cc(C2NC(=O)c3c(sc4c3CCN(C)C4)N2)cc(OC)c1OC (stereo not given) |  | 12.5% (inactive)
CCOc1ccc(-c2cc3nc(C4CCN(C(=O)OC(C)(C)C)CC4)c(C(=O)Nc4ccc(C(=O)OC)cc4)cn3n2)cc1 | 4.73 µM (active) | 
O=C(CC1C(=O)NCCN1Cc1cccc(Oc2ccccc2)c1)NCc1ccco1 (stereo not given) |  | 45.2% (inactive)
CN(C1CCc2nn(CC3CC3)c(=O)n2CC1)S(=O)(=O)c1cccs1 (stereo not given) |  | 9.65% (inactive)
COc1ccc(-n2nc(C)c([C@@H]3C=C[C@@H](NCc4ccc(F)cc4)C3)c2C)cc1 | 1.37 µM (active) | 
CC1(c2ccccn2)Nc2ccccc2-c2nc3ccccc3n21 (stereo not given) | 5.31 µM (active) | 
CCc1ccc(NC(=O)C(=O)NCC(c2ccc3c(c2)OCO3)N2CCOCC2)cc1 (stereo not given) |  | 0% (inactive)
Cc1ccc(C)n1-c1nnc(N2CCCC(C(=O)NCc3ccccc3)C2)s1 (stereo not given) |  | -8.48% (inactive)
CCCc1cc(=O)oc2cc(C)cc(OCC(=O)Nc3ccccn3)c12 | 2.11 µM (active) | 
O=C1c2ccccc2C2=Nc3ccccc3SC(c3ccccc3F)C12 (stereo not given) | 4.73 µM (active) | 
CCOc1ccccc1C(=O)N1CCN(C2CCN(C)C2=O)CC1 (stereo not given) |  | 31.5% (inactive)
COc1ccc(-c2nc(C3CC3)nc3c2CCN(Cc2cccnc2)CC3)cc1 | 13.3 µM (active) | 
COc1ccc(CCNC(=O)CCn2c(=O)c3ccccc3n(Cc3cc(C)ccc3C)c2=O)cc1OC |  | 10.4% (inactive)
CCN(CC)CC(O)COc1ccccc1C(=O)CCc1ccccc1 (stereo not given) | 1.5 µM (active) | 
CCCn1c(=N)c(C(=O)NCc2ccc3c(c2)OCO3)cc2c(=O)n3cccc(C)c3nc21 | 10.6 µM (active) | 
Cc1cccc(NC2=C(NC(=O)c3ccccc3)C(=O)c3ccccc3C2=O)c1 | 0.944 µM (active) | 
COc1ccc(-c2noc(-c3cccn3CC(=O)NC3CCCCC3)n2)cc1F |  | 6.59% (inactive)
Cc1cccc(C)c1NC(=O)CN1C(=O)NC(c2ccccc2Cl)C2=C1COC2=O (stereo not given) |  | -22% (inactive)
Oc1ccc(-c2nc(C3CC3)nc3c2CN(CC2CCCCC2)CC3)cc1 | 6.68 µM (active) | 

Compound | Potency | activity change, negative = inhibition
Cn1cccc1CN1C[C@@H](COc2ccncc2)[C@H](c2ccccn2)C1 | 13.3 µM (active) | 
OC(CNC1CCCCCC1)COc1cccc2ccccc12 (stereo not given) | 1.88 µM (active) | 
COc1cc(O)c(C(CCN2CCN(c3ccccc3)CC2)c2ccc(N(C)C)cc2)c(OC)c1 (stereo not given) | 0.596 µM (active) | 
O=C1CN(Cc2ccc(-c3ccccc3)cc2)CCN1c1cc(Cl)ncn1 |  | 8.44% (inactive)
COc1ccccc1C1c2[nH]c3ccccc3c2C[C@H]2C(=O)N(C3CCN(Cc4ccccc4)CC3)CC(=O)N12 (stereo not given in full) | 2.11 µM (active) | 
CCC(=O)O[C@]1(C(=O)CCl)[C@@H](C)C[C@H]2[C@@H]3C[C@H](F)C4=CC(=O)C=C[C@]4(C)[C@@]3(F)[C@@H](O)C[C@@]21C | 10.6 µM (active) | 
CN(C)C(=O)c1ccc(N2CCC(NCCC3=CC[C@H]4C[C@@H]3C4(C)C)CC2)cc1 |  | 0% (inactive)
Nc1nonc1-n1nnc(C(=O)N/N=C/c2cccs2)c1-c1ccc2c(c1)OCO2 | 1.68 µM (active) | 
COc1ccc(N2CCN(C(=O)CSc3nc(-c4ccc(C(C)C)cc4)no3)CC2)cc1 | 0.531 µM (active) | 
O=C(NNc1ccnc2cc(Cl)ccc12)C1CCCCC1 | 7.5 µM (active) | 
CC(C)(C)c1ccc(C(=O)N2CCCC(c3nc4c(nnn4Cc4cccc(F)c4)c(=O)[nH]3)C2)cc1 (stereo not given) | 16.8 µM (active) | 
CC[C@@]1(O)CCN(C(=O)c2cccc(-c3cccc(OC)c3)c2)C[C@H]1O |  | 36.8% (inactive)
CC(=O)Nc1ccc(CN2CCC3(CC2)CNc2ccccc2[S+](=O)([O-])N3)cc1 |  | 0% (inactive)
CCC1(O)CCCN(c2ncc(C(C)(C)C(=O)O)c(N3CCOCC3)n2)C1 (stereo not given) |  | 82.3% (inactive)
CCCn1cc(SCC(=O)NCc2ccco2)c2ccccc21 | 8.41 µM (active) | 
C1CCC(COCCc2noc(C3CNC3)n2)C1 |  | -91.5% (inactive)
c1ccc(CCNc2ccnc3cc4ccccc4cc23)cc1 | 1.68 µM (active) | 
CCCCCn1c(=N)n(CC(O)COc2cccc(C)c2)c2ccccc21 (stereo not given) | 2.11 µM (active) | 
c1csc(-c2nc3nccc(-c4cc5ccccc5o4)n3n2)c1 |  | 16.8% (inactive)
CC(C)(C)CN[C@H]1C[C@@H](Cc2cc(CN3CCOCC3)on2)C1(C)C |  | 3.76% [at 43.1 µM] (inactive)
CC(=O)NCCNC[C@@H]1C=C(C)[C@H](Cc2nnc(-c3ccccc3)o2)C[C@H]1C(C)C | 17.2 µM (active) | 
CCOc1ccc(N2C(N)=NC(N)=NC2(C)C)cc1 |  | 47.6% (inactive)
CNC(=O)[C@@H](c1ccc(Cl)cc1)N1CCC[C@H]1C(=O)N1CC[C@@H](O)C1 |  | 0% [at 43.1 µM] (inactive)
COc1ccc([C@@]2(C(C)C)ON(c3ccccc3C(F)(F)F)C2=O)cc1 | 4.22 µM (active) | 

Compound | Potency | activity change, negative = inhibition
CC(C)c1ccccc1NC(=O)C(Cc1c[nH]c2ccccc12)NC(=O)OC(C)(C)C (stereo not given) |  | -18.5% (inactive)
C/C(=N\OCc1cccc(C(=O)O)c1)c1ccc(Cl)cc1 |  | 6.57% (inactive)
CCOc1ccccc1C(=O)N1CCN(c2cc(-c3ccc(OC)cc3)[nH]n2)CC1 |  | -19.4% (inactive)
COc1cccc(C(=O)N2CCC3(CC2)CCN(CCc2ccccc2)c2ccccc2O3)c1 |  | -0.287% (inactive)
COc1ccc(-c2ccc3c(n2)CN(Cc2csc(C)n2)C(=O)CO3)cc1F |  | -22.2% [at 43.1 µM] (inactive)
Cn1nc(-c2nncn2Cc2ccccc2)c2c1CCN(C(=O)c1[nH]nc3c1COc1ccccc1-3)C2 |  | -14.9% (inactive)
CCn1cc(C(=O)NCCCN2CCCC(C)C2)c(=O)c2cc(S(=O)(=O)N(C)C3CCCCC3)ccc21 (stereo not given) | 8.41 µM (active) | 
COc1cnc(-c2ccccn2)nc1Sc1c(Cl)cccc1Cl | 2.99 µM (active) | 
O=C(O)c1ccc(S(=O)(=O)N(Cc2cccs2)CC2CCCO2)cc1 (stereo not given) |  | 0.601% (inactive)
N=c1ccn(Cc2ccc(Cl)cc2Cl)cc1 | 8.41 µM (active) | 
CC1(Cc2ccc3c(c2)OCO3)CCCN(C(=O)c2ccccc2-n2cncn2)C1 (stereo not given) |  | -5.72% (inactive)
Cc1n[nH]c(=S)n(/N=C/c2cccs2)c1=O |  | 16.4% (inactive)
CCN(CC)c1ccc(C(=O)NCc2nnc3c(-c4nc(C(C)C)no4)cccn23)cc1 |  | -11.1% (inactive)
Cc1cnc(C2CCC2)n1C1CCCN(C(=O)CCCc2ccccc2)C1 (stereo not given) | 15 µM (active) | 
Cc1oc2ccc(O)c(CN3CCCC(C)C3)c2c1C(=O)Nc1ccccc1 (stereo not given) | 2.11 µM (active) | 
O=C(CC1C(=O)N(Cc2ccccc2)C(=S)N1CCN1CCOCC1)Nc1ccc(F)cc1 (stereo not given) | 5.31 µM (active) | 
COc1ccc(Nc2cc(O)c3ncccc3c2)cc1 | 0.75 µM (active) | 
Cc1cc2nc(/C=C/c3nc4cc(C)c(C)cc4[nH]3)[nH]c2cc1C |  | -9.37% (inactive)
CC(C)CNC(=O)C(C)(C)Oc1nn(CC2CC2)c2ccc(CN3CCCC3)cc12 | 19.3 µM (active) | 
CCCNc1c(NC(=O)COc2ccc(Cl)cc2)c(=O)oc2ccccc12 |  | -24.5% (inactive)
CCCN(CC1CCOC1)S(=O)(=O)c1ccc(C)c(C)c1 (stereo not given) |  | 13.2% (inactive)
CCN(c1ccccc1)S(=O)(=O)c1ccc(NC(=O)c2cc(=O)c3cc(C)ccc3o2)cc1 |  | 44% (inactive)
CCc1noc(-c2ccn3c(CNC(=O)COc4cccc(C)c4)nnc3c2)n1 |  | 27.4% (inactive)
Cc1ccnc(NS(=O)(=O)c2ccc(NC(=O)C(C)(C)C)cc2)n1 |  | 46% (inactive)

Compound | Potency | activity change, negative = inhibition
COc1ccc(-n2nc(C3CCN(Cc4ccc(C(F)(F)F)cc4)CC3)[nH]c2=O)cc1 |  | -12% (inactive)
Cc1ccc(Cl)cc1N1CCN(C(=O)c2cn(CC(C)C)c(=O)c3c2c2ccccc2n3C)CC1 | 3.35 µM (active) | 
C=C(C)COc1ccc(-c2[nH]ncc2Oc2ccccc2OCC)c(O)c1 | 2.99 µM (active) | 
Cc1noc(C)c1-c1nccc2c(=O)cc(N(C)c3ccccc3)oc12 | 17.2 µM (active) | 
CCOc1ccc(CC(=O)N[C@@H]2CN(c3ncccn3)C[C@H]2CN(C)C)cc1 |  | -5.61% (inactive)
Cc1noc(C)c1NC(=O)N1CCC(c2n[nH]c(=O)n2-c2ccccc2)CC1 |  | 21.1% (inactive)
Cc1cccc(Nc2nc(NCc3ccco3)c3ccccc3n2)c1 | 4.73 µM (active) | 
CCOC(=O)C1CCN(c2cc(=O)n(-c3ccccc3Cl)c(=O)[nH]2)CC1 | 8.41 µM (active) | 
Cc1cc(C)cc(C(=O)NC2CCN(c3cc(-c4ccc(F)cc4)[nH]n3)C2)c1 (stereo not given) |  | -3.35% (inactive)
C=CCO[C@@H]1CCN2C(=O)c3cc(-c4cc(Cl)ccc4OC)ccc3NC(=O)[C@H]12 |  | -16.7% [at 43.1 µM] (inactive)
O=C(NC[C@H]1O[C@@H](CO)[C@@H](O)[C@H]1N1CCN(c2cccc(C(F)(F)F)c2)CC1)c1cccs1 |  | -4.61% (inactive)
COc1ccc(-c2noc([C@@H]3CCCN3C(=O)CCCc3ccccc3)n2)cc1 |  | 1.4% (inactive)
CCc1nc(NCc2cn[nH]c2-c2ccc(Cl)cc2)c2cnn(C)c2n1 |  | 56.2% (inactive)
O=C(Nc1ccc2c(N3CCCC3)ncnc2c1)c1cccc(Br)c1 | 0.668 µM (active) | 
Cc1ccc(-c2noc(CCC(=O)Nc3ccc(C)cn3)n2)cc1 |  | 16.8% (inactive)
Cc1nc([C@@H]2CN(C(=O)c3nccc4ccccc34)C[C@H]2C(N)=O)n[nH]1 |  | 5.68% (inactive)
Cc1ccc(CNC(=O)CCc2c(C)nc3nc(C)nn3c2C)cc1 |  | 11.6% (inactive)
COc1ccccc1CNC[C@H]1O[C@H](Cc2cc(CN(C)Cc3ccccc3)on2)CC[C@@H]1O | 2.99 µM (active) | 
COc1ccc(C(O)(CCC(C)C)C(CN2CCOCC2)c2ccc(Cl)cc2)cc1 (stereo not given) | 6.68 µM (active) | 
S=c1[nH]cc(-c2ccc(Cl)cc2)n1-c1ccccc1 |  | -26.5% (inactive)
Oc1[nH]c2ccccc2c1N=NC(=S)N1CCOCC1 | 2.11 µM (active) | 
CC(=O)c1c(C)nc(C)nc1NC(=O)C(C)C |  | 16.1% (inactive)
Cc1ccnc2nc(C(=O)Nc3cc(Cl)ccc3N3CCOCC3)nn12 | 4.73 µM (active) | 
